Among the test systems are NCI-H23 lung; NCI-H226 lung; NCI-H322M lung; HOP-62 NSCLC; NCI-H460 lung; HOP-92 NSCLC; NCI-H522 lung; A549/ATCC NSCLC; 786-0 renal; COLO 205 colon.
Holding throughout (experiment): NCI-60 one-dose screen, 48 h (100 = growth as untreated, 0 = no growth, -100 = all killed)
Details in all cases: 10 µM unless noted

Values joined by “and” are separate entries in the source; they are usually repeats but may differ in a detail not shown here. Identical values can stand only once. The panel holds about 83,000 compounds, 20% with a hit somewhere; the sample as a whole holds those more often.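 Step 1: grow cells in 96-well plates. Step 2: add test compound at a single concentration. Step 3: incubate 48 h. Step 4: record percent growth.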 Active and inactive are the calls of the source. How the source made its calls: active means growth percent below 10; inactive means the rest.

The values below come from PubChem BioAssay (NCI).

Turning to `COc1ccc(CCn2cnn3c(=O)c4ccccc4nc3c2=O)cc1OC`, the growth with NCI-H23 lung was 97.6% (inactive) and 114% (inactive); in the assay on NCI-H226 lung, 94.7% (inactive) and 97% (inactive); in the assay with NCI-H322M lung, 103% (inactive) and 110% (inactive); with HOP-62 NSCLC, 112% (inactive) and 104% (inactive); with NCI-H460 lung it was 105% (inactive) and 118% (inactive); in the assay on HOP-92 NSCLC, 93.6% (inactive) and 88.7% (inactive). For the same molecule, the growth was 112% (inactive) and 97.6% (inactive) in the assay with NCI-H522 lung; 104% (inactive) and 106% (inactive) with A549/ATCC NSCLC; 95.2% (inactive) and 108% (inactive) with 786-0 renal; 104% (inactive) and 117% (inactive) in the assay on COLO 205 colon.
Regarding `c1ccc2c[n+](Cc3ccc4ccccc4n3)ccc2c1`, the growth was 69.1% (inactive) with NCI-H23 lung; 85.8% (inactive) in the assay with NCI-H226 lung; 104% (inactive) in the assay on NCI-H322M lung; 80.1% (inactive) in the assay on HOP-62 NSCLC; 88.4% (inactive) with NCI-H460 lung; 56% (inactive) with HOP-92 NSCLC. The growth is 84.9% (inactive) in the assay with NCI-H522 lung, 65.5% (inactive) in the assay with A549/ATCC NSCLC, 95.3% (inactive) with 786-0 renal and 46.5% (inactive) in the assay on COLO 205 colon.
For the molecule `Cc1cc(Cl)nc(Nc2ccccc2)n1`, the growth in the assay on NCI-H23 lung is 95.9% (inactive); in the assay on NCI-H226 lung it was 91.2% (inactive); with NCI-H322M lung, 92% (inactive); with HOP-62 NSCLC it was 62.9% (inactive); in the assay on NCI-H460 lung, 103% (inactive); in the assay with HOP-92 NSCLC, 91.2% (inactive). In addition, the growth in the assay on NCI-H522 lung is 91% (inactive); with A549/ATCC NSCLC, 104% (inactive); in the assay with 786-0 renal, 93.8% (inactive); in the assay on COLO 205 colon, 114% (inactive).
`CC(C)(C)OC(=O)CC1(O)CCCCC1`: the growth in the assay on NCI-H23 lung is 101% (inactive); in the assay with NCI-H226 lung it was 93.7% (inactive); in the assay with NCI-H322M lung, 111% (inactive); in the assay with HOP-62 NSCLC, 114% (inactive); in the assay with NCI-H460 lung it was 103% (inactive); with HOP-92 NSCLC, 86.1% (inactive). In addition, the growth is 102% (inactive) in the assay with NCI-H522 lung, 109% (inactive) in the assay on A549/ATCC NSCLC, 101% (inactive) in the assay on 786-0 renal and 109% (inactive) in the assay with COLO 205 colon.
As to `COCCNC(C)=O`, the growth in the assay with NCI-H23 lung was 107% (inactive); in the assay with NCI-H226 lung it was 90.3% (inactive); with NCI-H322M lung, 108% (inactive); with HOP-62 NSCLC it was 98.4% (inactive); with NCI-H460 lung it was 102% (inactive); in the assay with HOP-92 NSCLC, 102% (inactive). Moreover, the growth in the assay on NCI-H522 lung was 96.6% (inactive); in the assay with A549/ATCC NSCLC, 104% (inactive); with 786-0 renal, 97.5% (inactive); in the assay on COLO 205 colon it was 108% (inactive).
Consider `O=C(Nc1ccccc1)OCC(CN1CCCCC1)OC(=O)Nc1ccccc1` (stereo not given), for which the growth was 78.4% (inactive) and 103% (inactive) in the assay on NCI-H23 lung; 96.6% (inactive) and 89.9% (inactive) with NCI-H226 lung; 81% (inactive) and 92.2% (inactive) in the assay on NCI-H322M lung; 83.6% (inactive) and 110% (inactive) in the assay with HOP-62 NSCLC; 106% (inactive) and 105% (inactive) in the assay with NCI-H460 lung; 76.4% (inactive) with HOP-92 NSCLC. Moreover, the growth in the assay on NCI-H522 lung is 103% (inactive); in the assay on A549/ATCC NSCLC it was 94.1% (inactive) and 94.4% (inactive); in the assay on 786-0 renal, 64% (inactive) and 101% (inactive); in the assay on COLO 205 colon, 98% (inactive).
On to `N=C(N)N1CCc2ccccc2C1`, for which the growth is 87.2% (inactive) and 106% (inactive) in the assay with NCI-H23 lung; 97.6% (inactive) and 108% (inactive) in the assay with NCI-H226 lung; 98.6% (inactive) and 116% (inactive) in the assay on NCI-H322M lung; 93.1% (inactive) and 96.8% (inactive) in the assay with HOP-62 NSCLC; 103% (inactive) and 95.5% (inactive) with NCI-H460 lung; 156% (inactive) in the assay with HOP-92 NSCLC. Besides, the growth with NCI-H522 lung is 83.9% (inactive) and 118% (inactive); with A549/ATCC NSCLC it was 81.9% (inactive) and 96.9% (inactive); in the assay with 786-0 renal, 87.5% (inactive) and 112% (inactive); in the assay on COLO 205 colon, 100% (inactive) and 106% (inactive).
On to `Clc1ccc2c(c1)N(C1CCCN(Cc3ccccc3)C1)c1ccccc1S2` (stereo not given), for which the growth in the assay on NCI-H23 lung was 61.9% (inactive); in the assay on NCI-H226 lung it was 82.1% (inactive); with NCI-H322M lung, 31.1% (inactive); with HOP-62 NSCLC, 82.1% (inactive); with NCI-H460 lung it was 25.4% (inactive); in the assay with HOP-92 NSCLC, 51.7% (inactive). The growth with NCI-H522 lung was 14.9% (inactive); in the assay on A549/ATCC NSCLC it was 35% (inactive); in the assay with 786-0 renal, 61.8% (inactive); in the assay on COLO 205 colon it was 3.47% (active).
With `NCCSSC/C=C\CSSCCN`, the growth is 102% (inactive) with NCI-H23 lung; 90.1% (inactive) in the assay on NCI-H226 lung; 100% (inactive) with NCI-H322M lung; 98.4% (inactive) in the assay on HOP-62 NSCLC; 97.5% (inactive) with NCI-H460 lung; 84.6% (inactive) in the assay on HOP-92 NSCLC. For the same molecule, the growth in the assay on NCI-H522 lung is 88.1% (inactive); in the assay with A549/ATCC NSCLC it was 90.1% (inactive); in the assay with 786-0 renal, 99% (inactive); in the assay with COLO 205 colon, 113% (inactive).
As for `COc1ccc(CCNC(=S)NN)cc1OC`, the growth is 99.5% (inactive) in the assay with NCI-H23 lung; 106% (inactive) with NCI-H226 lung; 108% (inactive) in the assay on NCI-H322M lung; 117% (inactive) in the assay on HOP-62 NSCLC; 101% (inactive) in the assay with NCI-H460 lung; 94.8% (inactive) with HOP-92 NSCLC. The growth with NCI-H522 lung is 102% (inactive); in the assay on A549/ATCC NSCLC, 106% (inactive); in the assay on 786-0 renal it was 109% (inactive); with COLO 205 colon it was 112% (inactive).
Turning to `O=C1C=CC[C@H](/C=C/c2ccccc2)O1`, the growth in the assay with NCI-H23 lung was 37.8% (inactive) and 40.7% (inactive); with NCI-H226 lung, 29.8% (inactive) and -33% (active); with NCI-H322M lung it was 25.5% (inactive) and 4.12% (active); in the assay with HOP-62 NSCLC, 64.7% (inactive) and -48.7% (active); in the assay on NCI-H460 lung, 4.39% (active) and -32.3% (active); with HOP-92 NSCLC, 10.3% (inactive) and -15.8% (active). The growth is 13.9% (inactive) and 47.5% (inactive) in the assay on NCI-H522 lung; 12.2% (inactive) and 7.95% (active) in the assay with A549/ATCC NSCLC; 48.2% (inactive) and -27.8% (active) in the assay with 786-0 renal; 57.9% (inactive) and -70.8% (active) with COLO 205 colon.
For the molecule `Cc1ccc(S(=O)(=O)n2ccnc2)cc1`, the growth in the assay with NCI-H23 lung is 102% (inactive); with NCI-H226 lung, 93.5% (inactive); in the assay on NCI-H322M lung, 118% (inactive); in the assay on HOP-62 NSCLC it was 106% (inactive); with NCI-H460 lung, 104% (inactive); in the assay on HOP-92 NSCLC, 97% (inactive). The growth with NCI-H522 lung is 95.8% (inactive); in the assay on A549/ATCC NSCLC it was 89.1% (inactive); with 786-0 renal, 138% (inactive); with COLO 205 colon, 120% (inactive).
